The campaign covered roughly 340,000 compounds. About 1,700 (0.5%) were called active. The sample holds actives, similar compounds and a random draw of the others, so the mix is not that of the screen. A number with no mark means an inactive call. Cut-off read from the data, not from the text of the source: active = inhibition above about 36%; inactive = the rest.
Molecular target: Serine protease HTRA1 (Homo sapiens) (UniProt Q92743)
Assay: inhibition of human HTRA1 peptidase – biochemical, fluorescence polarization, HTS, primary screen (AID 504803);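 note: 0% = enzyme with DMSO and 100% = wells lacking enzyme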
Settings: recombinant HTRA1, FP-rhodamine activity-based probe, at 5.96 µM, hits give high values

Chain of Serine protease HTRA1 (Homo sapiens) (Q92743 whole entry, looked up): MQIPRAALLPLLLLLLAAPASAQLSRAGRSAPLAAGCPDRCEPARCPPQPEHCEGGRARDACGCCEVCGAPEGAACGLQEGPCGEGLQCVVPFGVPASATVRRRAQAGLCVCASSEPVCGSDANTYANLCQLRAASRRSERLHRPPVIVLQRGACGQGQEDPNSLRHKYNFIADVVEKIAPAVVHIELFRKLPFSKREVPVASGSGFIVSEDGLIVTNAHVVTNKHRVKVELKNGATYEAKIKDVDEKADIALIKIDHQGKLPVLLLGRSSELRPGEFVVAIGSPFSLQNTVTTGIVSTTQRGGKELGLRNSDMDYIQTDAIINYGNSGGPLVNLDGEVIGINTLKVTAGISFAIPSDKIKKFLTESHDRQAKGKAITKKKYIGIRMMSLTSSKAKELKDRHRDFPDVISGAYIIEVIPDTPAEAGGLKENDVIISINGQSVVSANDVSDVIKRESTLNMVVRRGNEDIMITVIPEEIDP

How did the inhibition turn out when `Cn1c(CCN2CCN(c3ccccn3)CC2)nc2cc(NS(=O)(=O)c3ccc(F)cc3)ccc21` was run?
Its inhibition is -0.52%.

`Nc1ccc(Nc2ccccc2)cc1` was tested. Which inhibition did it give?
The inhibition was 69% (active).

For `O=C(CSc1ccc(Cl)cc1)NC1CC1`, which inhibition is on record?
The inhibition was 1.09%.

For `O=C(Nc1nnc(SCc2ccccc2Cl)s1)c1cccc([N+](=O)[O-])c1`, which inhibition is on record?
Its inhibition is -3.08%.

`COCC1CCCCN1C(=O)c1cc(COc2ccc(C)c(C)c2)on1` (stereo not given) was tested. Which inhibition did it give?
Its inhibition is -4.09%.

Which inhibition does the source give for `O=[N+]([O-])c1cc(Cl)cc(/C=N/NC(=S)Nc2cc(S(=O)(=O)N3CCOCC3)ccc2Cl)c1O` here?
Its inhibition is 45.7% (active).

With `CNC(=S)NNC(=O)c1cccn(Cc2ccccc2)c1=O` as the compound, how does the inhibition read?
The inhibition was 3.18%.

`Cc1ccn(CC(=O)NC2CCCN(Cc3ccccc3F)C2)n1` (stereo not given) was tested. Which inhibition did it give?
Its inhibition is 0.25%.

How did the inhibition turn out when `Cc1c(CC(=O)N2CCN(C(=O)C3COc4ccccc4O3)CC2)c(=O)oc2c(O)c(O)ccc12` (stereo not given) was run?
The inhibition was 51.5% (active).

`CC1=C(C(=O)N2CCOCC2)CC(CC(=O)NCc2cccc3ccccc23)C(=O)N1CCC1=CCCCC1` (stereo not given) was tested. Which inhibition did it give?
Its inhibition is -3.43%.

`CNC(=S)NNC(=O)c1sccc1OCc1ccccc1` was tested. Which inhibition did it give?
The inhibition was 5.29%.

How did the inhibition turn out when `COc1cccc2cc(-c3cc(=O)oc4cc(C)c(O)cc34)oc12` was run?
The inhibition was -8.58%.

`Cc1ccc(/C=N/NC(=O)c2cc3ccccc3cc2O)o1` was tested. Which inhibition did it give?
The inhibition was 50.2% (active).

How did the inhibition turn out when `CCOC(=O)C1=C(O)/C(=C/c2cc(C)n(-c3ccccc3)c2C)N=C1C` was run?
Its inhibition is 20.9%.

How did the inhibition turn out when `COc1ccc(Br)cc1/C=N/Nc1ccc(S(=O)(=O)Nc2ccccc2C(=O)O)cc1[N+](=O)[O-]` was run?
The inhibition was -2.73%.

How did the inhibition turn out when `C[C@@H]1CN([C@@H](C)CO)S(=O)(=O)c2ccc(-c3ccc(C(=O)N(C)C)cc3)cc2O[C@@H]1CN(C)Cc1ccccc1C(=O)O` was run?
The inhibition was -0.74%.

Which inhibition does the source give for `CCCc1cc(-c2n[nH]c(=S)n2Cc2ccccc2)cs1` here?
Its inhibition is -3.06%.

`CCC(CO)Oc1cc(NC(=O)c2cccc3ccccc23)c2ncn(C(C)C)c2c1` (stereo not given) was tested. Which inhibition did it give?
Its inhibition is -25%.

How did the inhibition turn out when `CCOC(=O)C[C@H]1c2ccc(C(F)(F)F)cc2S(=O)(=O)N1c1ccccc1` was run?
The inhibition was -13.4%.

For `CCN(CC)S(=O)(=O)c1ccc(N2CCOCC2)c(NC(=O)C2COc3ccccc3O2)c1` (stereo not given), which inhibition is on record?
The inhibition was -9.82%.

With `Cc1cccc(N2CCN(C(=O)c3ccccc3NC(=O)C3CCCCC3C(=O)O)CC2)c1` (stereo not given) as the compound, how does the inhibition read?
The inhibition was 2.87%.

Which inhibition does the source give for `COCCn1c(SCC(=O)Nc2ccc(F)cc2F)nc2c(c1=O)SCC2` here?
Its inhibition is -1.19%.

How did the inhibition turn out when `CC(C)CCOc1ccc(C(=O)Nc2cc(S(=O)(=O)N3CCOCC3)ccc2N2CCOCC2)cc1` was run?
The inhibition was -7.89%.

Which inhibition does the source give for `C[C@H]1CN([C@@H](C)CO)C(=O)CCCn2cc(nn2)CO[C@@H]1CN(C)S(=O)(=O)c1cccs1` here?
The inhibition was 4.51%.

`CN(Cc1c(F)cccc1Cl)C(=O)COC(=O)Cn1cnc2ccccc2c1=O` was tested. Which inhibition did it give?
Its inhibition is 2.48%.

How did the inhibition turn out when `O=C1c2ccccc2C(=O)c2c1cccc2N1CCN(Cc2ccccc2)CC1` was run?
The inhibition was 62% (active).

`C#CCN(C[C@@H]1[C@@H](OC(=O)NC2CC2)[C@@H](OC(=O)NC2CC2)Cn2c(=O)ccc(=O)n21)S(=O)(=O)c1ccc(C)cc1` was tested. Which inhibition did it give?
Its inhibition is -1.46%.

With `COc1cccc2c1C(=O)c1c(O)c3c(c(O)c1C2=O)CC(O)(C(C)=NNC(=O)c1ccc(Cl)c(Cl)c1)CC3OC1CC(N)C(O)C(C)O1` (stereo not given) as the compound, how does the inhibition read?
Its inhibition is 70.5% (active).

For `CCOC(=O)C1CCN(C(=O)c2ccc3c(=O)n4nc(Nc5ccccc5CC)sc4nc3c2)CC1`, which inhibition is on record?
Its inhibition is -34.2%.

With `COc1ccc(C=C2CCC3C(CCCC34OCCO4)C2=O)cc1` (stereo not given) as the compound, how does the inhibition read?
The inhibition was -8.69%.

Which inhibition does the source give for `CCN(CC)C(=O)C1=C(C)N(Cc2ccc(C(C)(C)C)cc2)C(=O)C(CC(=O)NCc2cccc3ccccc23)C1` (stereo not given) here?
Its inhibition is -39.3%.

For `COCOCCn1cc(CN2CCS(=O)(=O)N(Cc3ccc(-c4cccc(N(C)C)c4)cc3)C(CC(C)C)C2=O)nn1` (stereo not given), which inhibition is on record?
The inhibition was 1.08%.

For `C=CCOc1ccccc1CNn1c(C)n[nH]c1=S`, which inhibition is on record?
Its inhibition is 3.58%.

For `CN(C)c1ccc(N/C=C/C(=O)C(F)(F)F)cc1`, which inhibition is on record?
The inhibition was 38.7% (active).

With `O=C(C[C@H]1C[C@H]2c3cc(NS(=O)(=O)c4ccc(F)cc4)ccc3O[C@H]2[C@H](CO)O1)NCc1cc(F)ccc1F` as the compound, how does the inhibition read?
The inhibition was -9.74%.

How did the inhibition turn out when `C=C(C)CNC(=S)N/N=C/c1ccccc1OCC(=O)O` was run?
Its inhibition is 4.14%.

With `Cc1ccc(NC(=O)c2ccco2)cc1` as the compound, how does the inhibition read?
Its inhibition is 1.31%.

How did the inhibition turn out when `O=C(CSC1=Nc2ccccc2C2=NC(c3ccccc3)C(=O)N12)NCC1CCCO1` (stereo not given) was run?
The inhibition was 5.98%.

Which inhibition does the source give for `COc1ccc(CN2C(=O)C(CC(=O)NCCCCc3ccccc3)CC(C(=O)N3CCOCC3)=C2C)cc1` (stereo not given) here?
Its inhibition is 5.2%.

Which inhibition does the source give for `CC(C)CCC(=O)Nc1cc(S(=O)(=O)N2CCOCC2)ccc1N1CCCC1` here?
The inhibition was -0.61%.

For `Cc1cc(C(=O)N/N=C/c2ccc(O)c([N+](=O)[O-])c2)c(C)n1-c1ccc(F)cc1`, which inhibition is on record?
Its inhibition is 45.1% (active).

`CCCn1c(C)cc(-c2csc(NC(=O)CCc3nc4ccccc4c(=O)[nH]3)n2)c1C` was tested. Which inhibition did it give?
The inhibition was -3.91%.

Which inhibition does the source give for `CC(=O)n1c(C=Nc2ccccc2)c(O)c2ccccc21` here?
The inhibition was -1.27%.

How did the inhibition turn out when `O=C(N/N=C/c1ccc(O)c(O)c1)C1c2ccccc2Oc2ccccc21` was run?
The inhibition was 68.8% (active).

How did the inhibition turn out when `CN(c1ccccc1)S(=O)(=O)c1ccc(C(=O)NCc2cccnc2)cc1` was run?
Its inhibition is 2.31%.
